Reference: PubChem BioAssay (NCATS)
Values without a mark were called inactive. Results filed as inconclusive are left out. Active and inactive are the calls of the source. Calls follow the shape of the dose curve; as a rule, active = well fitted curve in the direction sought with a large enough effect; inconclusive = small, poorly fitted or top-dose-only effect, or another doubt; inactive = no such curve, though single readings can be large; an effect the other way counts as inactive or inconclusive.

Target: Cytochrome P450 3A4 (Homo sapiens) (UniProt P08684)
Assay: qHTS Assay for Inhibitors and Substrates of Cytochrome P450 3A4 (AID 884); also: nearly all actives have a fitted effect of over 50% in size; also: potency is read from the fitted curve at half-maximal effect; as to activity change, negative = inhibition: % is scaled to controls: 0 for no effect and ±100 for the full control effect
Settings: recombinant CYP3A4, Luciferin-PPXE luminescence; series mostly up to 57.1 µM; activity change, negative = inhibition: at the top concentration
Procedure, shortened: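 20 nM human CYP3A4 with 25 uM Luciferin-PPXE (at KM) in 200 mM KPO4, preincubated 10 min with compound; NADPH regeneration started a 60 min RT reaction. Luciferin detected by luminescence, normalized to 57 uM ketoconazole as full inhibition.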

Sequence of Cytochrome P450 3A4 (Homo sapiens) (P08684 whole entry, looked up): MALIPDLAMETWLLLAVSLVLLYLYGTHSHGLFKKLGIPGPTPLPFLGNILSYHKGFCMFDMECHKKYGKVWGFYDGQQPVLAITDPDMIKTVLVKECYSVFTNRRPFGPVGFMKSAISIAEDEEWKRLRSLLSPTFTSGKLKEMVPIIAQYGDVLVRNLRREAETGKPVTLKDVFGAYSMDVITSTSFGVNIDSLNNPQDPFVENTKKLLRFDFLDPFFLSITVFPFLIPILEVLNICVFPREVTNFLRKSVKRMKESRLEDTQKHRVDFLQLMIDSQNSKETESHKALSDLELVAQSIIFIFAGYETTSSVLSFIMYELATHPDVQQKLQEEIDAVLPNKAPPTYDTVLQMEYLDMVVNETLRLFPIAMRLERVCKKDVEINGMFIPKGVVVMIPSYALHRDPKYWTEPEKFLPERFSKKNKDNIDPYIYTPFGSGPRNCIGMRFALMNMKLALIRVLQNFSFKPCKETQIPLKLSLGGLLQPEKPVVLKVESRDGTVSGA

| SMILES | activity change, negative = inhibition [%] | Potency |
| --- | --- | --- |
| CCC1(CC)C(=O)C=CNC1=O | -8.61 | – |
| CC(C)(C)NCC(O)c1ccccc1Cl (stereo not given) | -1.7 | – |
| c1ccc2c(c1)sc1ccccc12 | -7.2 | – |
| CNC(C)(C)Cc1ccccc1 | -6.01 | – |
| CC(NC(C)(C)C)C(=O)c1cccc(Cl)c1 (stereo not given) | -8.73 | – |
| NC(=O)c1cc([N+](=O)[O-])cc([N+](=O)[O-])c1 | – | 7.94 µM (active) |
| CCCCCCNC(=O)n1cc(F)c(=O)[nH]c1=O | – | 20 µM (active) |
| O=C1c2ccccc2C(=O)c2ccccc21 | -8.37 | – |
| NC(=O)CS(=O)C(c1ccccc1)c1ccccc1 (stereo not given) | 2.33 | – |

Target: Cytochrome P450 3A4 (Homo sapiens) (UniProt P08684)
Assay: qHTS Assay for Activators of Cytochrome P450 3A4 (AID 885); also: nearly all actives have a fitted effect of over 65% in size
Settings: recombinant CYP3A4, Luciferin-PPXE luminescence, 60 min; series mostly up to 57.1 µM; activity change, positive = activation: at the top concentration
Procedure, shortened: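 Human CYP3A4 (20 nM) with Luciferin-PPXE at 25 uM (its KM) in 200 mM KPO4; 10 min compound preincubation, then NADPH regeneration and 60 min reaction at RT. Luciferin read by luminescence; normalized to 57 uM ketoconazole full inhibition.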

| SMILES | activity change, positive = activation [%] |
| --- | --- |
| NC(=O)c1cc([N+](=O)[O-])cc([N+](=O)[O-])c1 | -63.4 |
| CCCCCCNC(=O)n1cc(F)c(=O)[nH]c1=O | -65.6 |
| CCC1(c2ccc(N)cc2)CCC(=O)NC1=O (stereo not given) | -53.3 |
| Nc1ccc(O)cc1 | -51.2 |
| C=CCc1ccc(O)c(OC)c1 | -45.5 |
| CCOP(=S)(OCC)Oc1ccc2c(C)c(Cl)c(=O)oc2c1 | -76.1 |
